The whole screen tested about 330,000 compounds, of which about 1,000 (0.3%) were called active. Another 3% or so got no clear call; they are omitted. What follows is part of a selection rich in actives, with near analogues and random picks from the rest. Values without a mark were called inactive. The call rests on the fitted dose curve; in most records, active means well fitted inhibition curve with a large enough effect; inconclusive means small, poorly fitted or top-dose-only effect; inactive means no such curve, though single readings can be large or run the other way; tested in mouse RAW 264.7 cells.
On the % scale 0 is the no-effect control and ±100 the full control effect; potency means the concentration at half of the fitted maximal effect.

This assay is described as follows: qHTS for Inhibitors of Cell Surface uPA Generation. Further: nearly all actives have a fitted effect of over 55% in size. Particulars: cell surface uPA generation assay; series mostly up to 38.3 µM; activity change, negative = inhibition: at the top concentration. In outline: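 RAW 264.7 cells, 4000/well, given compound (1:5 dilutions, up to 38.3 uM final) and incubated 24 h at 37 C. Blocked uPA-dependent LF entry keeps ATP high; ATPlite luminescence read, 5 s exposure.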
For orientation: qHTS replaces the single test concentration by a dilution series.
For the molecule `O=C(NN=Cc1ccccc1)c1ccccc1`, the “activity change, negative = inhibition” value was -9.51%.
`COC(=O)C(C)Oc1ccc2c(c1)O/C(=C\c1cccc(Br)c1)C2=O` (stereo not given): the “activity change, negative = inhibition” value was 13.6%.
Same read-out and setting: with `CCC1([N+](=O)[O-])COC(c2ccc(C(C)C)cc2)OC1` (stereo not given) the figure was -8.09%; with `N#CC1=C(N)Oc2cc(N)ccc2C1c1ccccc1` (stereo not given), -9.22%; with `Cc1ccc(OCC(=O)OC(C)CN(C)Cc2ccccc2)cc1` (stereo not given), -3.72%.
In the case of `Nc1c(C(=O)NCc2ccccc2)nnn1Cc1cccc(Cl)c1`, the Potency was 11.2 µM (active).
As to `O=C(CCNC(=O)c1ccc(Cl)cc1)NC1CCCc2ccccc21` (stereo not given), the Potency was 5.62 µM (active).
Take `COc1ccc(S(=O)(=O)N2CCc3ccccc32)cc1C(=O)Nc1cc(S(C)(=O)=O)ccc1Cl`: the “activity change, negative = inhibition” value is -10.3%.
With `COc1ccc(C(=O)c2c3ccc([N+](=O)[O-])cc3[n+]([O-])n2CCCN)cc1`, the Potency was 0.794 µM (active).
Take `CCOC(=O)c1ccccc1OC(=O)Oc1ccccc1C(=O)OCC`: the “activity change, negative = inhibition” value was -9.61%.
For `O=C1/C(=C\c2ccc([N+](=O)[O-])cc2)CS(=O)(=O)C/C1=C/c1ccc([N+](=O)[O-])cc1`, the “activity change, negative = inhibition” value is -3.6%.
Turning to `COc1ccc2c(c1)c(=Cc1ccc(N(C)C)cc1)c1cc(-c3ccccc3)[n+](C)n12`, the “activity change, negative = inhibition” value was -7.82%.
The same measure, in the same setting: with `O=[N+]([O-])c1cc2ccccc2nc1-c1ccccc1` the figure was -3.87%.
In the case of `CCOC(=O)c1c(C)[nH]c(C)c1S(=O)(=O)N(C)CC(=O)Nc1ccccc1C`, the “activity change, negative = inhibition” value is 15.1%.
In the case of `Oc1cccc(/C=N/Nc2ccc(Cl)nn2)c1O`, the Potency was 2.82 µM (active).
On to `COc1ccc2c(C(=O)c3ccc(C)cc3)n(CCC(N)=O)[n+]([O-])c2c1`, for which the “activity change, negative = inhibition” value is -0.295%.
As for `COc1ccc(-c2ccc(OC(=O)NC3CCS(=O)(=O)C3)cc2)cc1` (stereo not given), the Potency was 10 µM (active).
With `COC(=O)C1=CN(Cc2ccc(OC)c(OC)c2)C=C(C(=O)OC)C1c1cccs1`, the “activity change, negative = inhibition” value is -8.06%.
The same measure, in the same setting: with `CCc1ccc(OCC2c3cc(OC)c(OC)cc3CCN2C(C)=O)cc1` (stereo not given) the figure was 9.64%.
As for `OC(CNCc1ccc2c(c1)OCO2)COc1ccccc1` (stereo not given), the “activity change, negative = inhibition” value was 2.79%.
For `O=c1nc(NO)ccn1C1CCCO1` (stereo not given), the “activity change, negative = inhibition” value is 3.28%.
Same read-out and setting: with `CN(C)CCNC(=O)c1ccc(Cl)c2cc3ccccc3nc12` the figure was -9.97%; with `Cc1ccc(S(=O)(=O)n2oc(=O)c(C3CCCCC3)c2N)cc1`, -4.82%.
Take `COc1ccc2c(c1)O/C(=C\c1ccccc1O)C2=O`: the “activity change, negative = inhibition” value is -5.64%.
Take `CC(=O)Oc1ccc(OC(C)=O)c2c1C1C=CC2CC1`: the “activity change, negative = inhibition” value was -6.74%.
The same measure, in the same setting: the value for `C[C@H](O)[C@@H]1C(=O)N2CCc3ccc(N4CCOCC4)cc3[C@@H]2C[C@@H]1N(C)C(=O)C(C)(C)C` was 17.9%; that for `CC(NC(=O)c1ccccc1)C(=O)OCC(=O)Nc1cccc(S(=O)(=O)N2CCCC2)c1` (stereo not given) was 9.64%.
For the molecule `COc1ccc(C(=O)CC(=O)C(=O)Nc2cc([N+](=O)[O-])ccc2OC)cc1`, the “activity change, negative = inhibition” value is -10.5%.
Still for that read-out and setting: with `CC/C(=C(/c1ccccc1)c1ccc(OCC[N+](C)(C)C)cc1)c1ccccc1` the figure was -1.1%; with `Cc1c(NS(=O)(=O)c2cccc(C(=O)Nc3ccc(SC(F)F)cc3)c2)c(=O)n(-c2ccccc2)n1C`, -10.2%.
On the same count and under the same terms, the value for `OCCN1CCN(CCO)C1=S` was -0.396%; that for `COc1cccc(C=CC(=O)C=CC=Cc2ccccc2)c1` was -6.72%.
With `CC(=O)N1CCc2ccc(N)cc21`, the “activity change, negative = inhibition” value was 3.65%.
With `CN(Cc1ccccc1)CC(O)COc1ccc(CNCc2cc3ccccc3s2)cc1` (stereo not given), the Potency is 10 µM (active).
Regarding `O=C(NNC(=O)c1ccccc1O)c1ccccc1O`, the “activity change, negative = inhibition” value is -13.1%.
